For 27 molecules, composite z-score and z-score results are on record in PubChem BioAssay.

Assay [1] relates to XIP peptide (Xip251-270) binding. The experiment in a line: XIP fragment 251-270 binding compounds – biochemical, small-molecule microarray, fluorescence 635/667 nm, 0.1 µg/mL protein, primary screen (AID 1182). The conditions noted are these: fluorescent protein binding, 635 nm, higher = more signal, called active from +8 up or from −8 down.
Another assay relates to XIP peptide (Xip251-270). The experiment in a line: compounds binding XIP fragment 251-270 – biochemical, small-molecule microarray, fluorescence 635/667 nm, 0.5 µg/mL protein, primary screen (AID 1183). The settings on record: fluorescence 635 nm, higher = more signal.
Assay [2] can be described thus: blood-stage malaria parasite viability loss – strain 3D7, DAPI fluorescence, 100 nL, primary screen (AID 1184).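 Further: parasites grown inside human red blood cells in medium with human serum.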 The settings on record: P. falciparum 3D7 growth, 3 d, higher = more signal.
Assay [3] has as its target Homeobox protein Hox-A13 (Mus musculus) (UniProt Q62424). The experiment in a line: disruptors of Hoxa13 oligonucleotide interaction – biochemical, fluorescence polarization, labeled oligonucleotide, primary screen (AID 1185). The conditions noted are these: Hoxa13:DNA binding, 15 min, higher = more signal, called active from +8 up or from −8 down.
Assay [4] in a line: blockers of DNA damage checkpoint Chk1 activation – imaging, HeLa, hydroxyurea, phospho-Chk1 antibody, percent positive cells, primary screen (AID 1186). The conditions noted are these: hydroxyurea-induced phospho-Chk1 immunofluorescence imaging, higher = more signal.
Assay [5] in a line: blockers of DNA damage checkpoint Chk1 activation – imaging, HeLa, hydroxyurea, phospho-Chk1 nuclear intensity, primary screen (AID 1187). The settings on record: hydroxyurea-induced phospho-Chk1 immunofluorescence imaging, higher = more signal.

Each structure is given as a SMILES string. The source made the active and inactive calls. Unless noted, how the calls were made is not given here.

Homeobox protein Hox-A13 (Mus musculus), sequence (Q62424 whole entry, looked up): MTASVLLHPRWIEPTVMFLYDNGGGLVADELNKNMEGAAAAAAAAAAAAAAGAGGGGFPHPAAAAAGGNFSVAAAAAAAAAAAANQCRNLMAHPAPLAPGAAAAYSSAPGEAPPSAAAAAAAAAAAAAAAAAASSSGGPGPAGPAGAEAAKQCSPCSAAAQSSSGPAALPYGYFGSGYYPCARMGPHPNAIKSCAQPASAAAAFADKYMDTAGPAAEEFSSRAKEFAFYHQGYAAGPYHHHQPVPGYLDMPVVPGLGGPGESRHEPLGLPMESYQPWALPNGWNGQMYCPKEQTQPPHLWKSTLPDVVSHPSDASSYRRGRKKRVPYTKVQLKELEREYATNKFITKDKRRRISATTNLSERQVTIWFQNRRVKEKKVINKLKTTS

With `C=C(C)C1CCC(C(O)C2C=CC3C(=O)N(C)C(=O)C3N2N2CCCCC2)CC1` (configuration not stated), the figures for the composite z-score (in assay [1]; with XIP peptide (Xip251-270)) were 0.763 (inactive) and 0.622, respectively. Further, the z-score in assay [2] is -0.122; in assay [3], -5.66 (inactive); in assay [4], 0.692 (inactive); in assay [5], 0.133 (inactive).

As to `CCCCCCc1nc(C2CC2)cc2c1[Si](C(C)C)(C(C)C)O[C@H]2c1ccccc1`, the composite z-score in assay [1] is 0.263 (inactive); in the assay on XIP peptide (Xip251-270) it was 0.421. Moreover, the z-score is -0.358 in assay [2], -1.54 (inactive) in assay [3], -0.507 (inactive) in assay [4] and -0.465 (inactive) in assay [5].

In the case of `C=CCC(OC(C)=O)[C@@H]1[C@@H](N(Cc2cc3ccccc3o2)C(=O)Cc2ccc(F)cc2)c2cc(OCCCO)ccc2N1C(=O)c1ccc2ccccc2c1` (some centres not stated), the results for the composite z-score (in assay [1]; in the assay with XIP peptide (Xip251-270)) were -0.231 (inactive) and -0.271, respectively. The z-score was 1.15 in assay [2], -1.95 (inactive) in assay [3], 0.608 (inactive) in assay [4] and 0.308 (inactive) in assay [5].

Regarding `C[C@]1(C(=O)NC2CC2)c2ccccc2C(=O)N(Cc2ccccc2)[C@H]1c1ccc(CO)cc1`, the composite z-score in assay [1] is -0.0942 (inactive); with XIP peptide (Xip251-270) it was -0.227. Moreover, the z-score in assay [2] is -1.62; in assay [3], -1.31 (inactive); in assay [4], -0.483 (inactive); in assay [5], -0.567 (inactive).

Turning to `O=C1C[C@@](C(=O)NCCN2CCOCC2)(c2ccc([N+](=O)[O-])cc2)[C@@H](c2ccc(CO)cc2I)N1C1CCCCC1`, the composite z-score in assay [1] is -0.026 (inactive); in the assay on XIP peptide (Xip251-270), 0.588. In addition, the z-score was -1.37 in assay [2], -5.37 (inactive) in assay [3], 0.0213 (inactive) in assay [4] and 0.245 (inactive) in assay [5].

For `O=C(CS)NCCCCCNC(=O)[C@@H]1C[C@@H]2C(=O)N3CCC[C@H]3C(=O)N2[C@@H]1c1cccc(OCCO)c1`, the composite z-score in assay [1] is 2.29 (inactive); in the assay on XIP peptide (Xip251-270) it was 0.839. In addition, the z-score in assay [2] is 1.05; in assay [3], -3.61 (inactive); in assay [4] it was 1.25 (inactive); in assay [5], 0.575 (inactive).

As to `CCOC(=O)C1=CC[C@@H](c2ccc(OCc3ccccc3)c(OC)c2)N(S(=O)(=O)c2ccc(C)cc2)[C@H]1c1ccc(SC)cc1`, the composite z-score in assay [1] was 0.56 (inactive); with XIP peptide (Xip251-270), 0.569. For the same molecule, the z-score in assay [2] was -2.05; in assay [3] it was 1.81 (inactive); in assay [4], -0.387 (inactive); in assay [5], -0.768 (inactive).

With `COc1ccc(CCNC(=O)[C@@]2(Sc3ccc(C)cc3)CC(=O)N(C3Cc4ccccc4C3)[C@@H]2c2ccc(CO)cc2)cc1`, the composite z-score in assay [1] is 0.984 (inactive); in the assay with XIP peptide (Xip251-270), 0.703. The z-score is -1.89 in assay [2], 0.563 (inactive) in assay [3], -0.341 (inactive) in assay [4] and -0.452 (inactive) in assay [5].

On to `C[C@@H]1ON(c2ccc(C(=O)OC(C)(C)C)cc2)[C@H](c2ccc(O)cc2)[C@H]1C(=O)N1C(=O)OC[C@H]1Cc1ccccc1`, for which the composite z-score in assay [1] was 0.047 (inactive); with XIP peptide (Xip251-270), 0.599. In addition, the z-score in assay [2] was -0.393; in assay [3], -3.64 (inactive); in assay [4], -0.0209 (inactive); in assay [5] it was -0.154 (inactive).

As to `CN(C)C(=O)[C@]1(CCS(=O)(=O)c2ccccc2)N=C(c2ccc(OCCCO)cc2)O[C@@H]1c1ccccc1N=[N+]=[N-]`, the values for the composite z-score (in assay [1]; in the assay with XIP peptide (Xip251-270)) were 1.1 (inactive) and 0.821, respectively. The z-score is -2.34 in assay [2], -3.11 (inactive) in assay [3], -0.197 (inactive) in assay [4] and -0.447 (inactive) in assay [5].

For `O=C1NC(=O)C2C1C=CC(C(O)CCc1ccccc1)N2Nc1ccc(Cl)cc1Cl` (configuration not stated), the composite z-score was 0.157 (inactive) in assay [1] and 0.284 with XIP peptide (Xip251-270). Also, the z-score in assay [2] is 1.5; in assay [3] it was -5.96 (inactive); in assay [4] it was 0.738 (inactive); in assay [5], 0.185 (inactive).

For the molecule `CCCCCCCCCCC(O)C1C=CC2C(=O)N(C)C(=O)C2N1NC(=O)OC(C)(C)C` (configuration not stated), the composite z-score in assay [1] was 0.0658 (inactive); in the assay on XIP peptide (Xip251-270), 0.502. Further, the z-score in assay [2] was -0.451; in assay [3], -2.93 (inactive); in assay [4], 1.91 (inactive); in assay [5] it was 1.4 (inactive).

On to `CCCCC(O)C1C=CC2C(=O)N(c3ccccc3)C(=O)C2N1Nc1ccc(C(C)C)cc1` (configuration not stated), for which the composite z-score in assay [1] is -0.0775 (inactive); in the assay with XIP peptide (Xip251-270), 0.706. The z-score was -0.243 in assay [2], -2.48 (inactive) in assay [3], -0.638 (inactive) in assay [4] and -1.2 (inactive) in assay [5].

As for `CCOc1cc(C(O)C2C=CC3C(=O)N(C)C(=O)C3N2Nc2ccccc2)ccc1O` (configuration not stated), the composite z-score in assay [1] was 0.705 (inactive); with XIP peptide (Xip251-270) it was 0.273. Also, the z-score in assay [2] was -0.211; in assay [3], -2.42 (inactive); in assay [4], -0.0768 (inactive); in assay [5] it was -0.677 (inactive).

For `CN(C)C(=O)C1N=C(c2ccc(OCCCO)cc2)N(c2ccccc2)O1` (configuration not stated), the composite z-score in assay [1] was 0.94 (inactive); with XIP peptide (Xip251-270), 0.62. Further, the z-score was 0.639 in assay [2], -1.46 (inactive) in assay [3], -0.823 (inactive) in assay [4] and -0.846 (inactive) in assay [5].

Consider `CCCCC=C[C@@H](NC(=O)c1ccc(-c2ccccc2)cc1)c1ccccc1`, for which the figures for the composite z-score (in assay [1]; in the assay with XIP peptide (Xip251-270)) were -0.464 (inactive) and -0.102, respectively. For the same molecule, the z-score in assay [2] was 0.067; in assay [3], -3.89 (inactive); in assay [4] it was -0.85 (inactive); in assay [5] it was -1.37 (inactive).

On to `CC1CC/C=C\[C@H]2OC34C=CCN(c5ccc(Cl)cc5)C(=O)[C@H]3N(CCCCCO)C(=O)[C@]4(C)C2C(=O)O1` (some centres not stated), for which the composite z-score in assay [1] is -0.546 (inactive); with XIP peptide (Xip251-270) it was -0.613. Also, the z-score in assay [2] is -0.396; in assay [3], -4.96 (inactive); in assay [4], 1 (inactive); in assay [5] it was 0.917 (inactive).

`Cc1ccc(S[C@]2(C(=O)NCC(F)(F)F)CC(=O)N(Cc3ccccc3)[C@@H]2c2ccc(CO)cc2I)cc1`: the composite z-score is -0.0862 (inactive) in assay [1] and 0.442 with XIP peptide (Xip251-270). Also, the z-score was 0.15 in assay [2], -3.68 (inactive) in assay [3], 0.475 (inactive) in assay [4] and 0.554 (inactive) in assay [5].

As to `O=C1OCC=C[C@H]2OC34C=CCN(Cn5nnc6ccccc65)C(=O)[C@H]3N(CCCO)C(=O)[C@@H]4[C@@H]12` (some centres not stated), the composite z-score in assay [1] is 0.206 (inactive); in the assay on XIP peptide (Xip251-270) it was 0.155. For the same molecule, the z-score in assay [2] was -1.88; in assay [3], -1.9 (inactive); in assay [4], -0.242 (inactive); in assay [5], -0.228 (inactive).

As for `C=CC1c2cc(O)c(OC)cc2CCN1Cc1cc2c(cc1Br)OCO2` (configuration not stated), the composite z-score in assay [1] is 1.31 (inactive); with XIP peptide (Xip251-270), 0.962. In addition, the z-score is -2.14 in assay [2], -5.73 (inactive) in assay [3], -0.103 (inactive) in assay [4] and -0.0965 (inactive) in assay [5].

For `C=CCOC(=O)[C@H]1[C@@H]2C(=O)O[C@@H](c3ccccc3)[C@@H](c3ccccc3)N2[C@@H](c2ccc(OCCOC(=O)[C@H]3C[C@H]4C(=O)N[C@@H](CC(C)C)C(=O)N4[C@H]3c3cccc(OCCO)c3)cc2)[C@]12C(=O)Nc1ccc(I)cc12`, the composite z-score was 0.124 (inactive) in assay [1] and 0.694 in the assay with XIP peptide (Xip251-270). Further, the z-score in assay [2] was -1.79; in assay [3], 0.344 (inactive); in assay [4], -0.592 (inactive); in assay [5], -1.19 (inactive).

For the molecule `CN(C)c1ccc(C(O)C2C=CC3C(=O)N(c4ccccc4)C(=O)C3N2Nc2ccc([N+](=O)[O-])cc2)cc1` (configuration not stated), the composite z-score was -0.0383 (inactive) in assay [1] and 0.648 in the assay on XIP peptide (Xip251-270). Also, the z-score in assay [2] is -0.704; in assay [3], -5.57 (inactive); in assay [4], 0.55 (inactive); in assay [5], -0.576 (inactive).

Turning to `COCCOC(=O)N1C(=O)[C@@]2(c3cc(C#CC4=CCCCC4)ccc31)[C@H](c1ccc(OCCO)cc1)N1[C@H](c3ccccc3)[C@H](c3ccccc3)OC(=O)[C@H]1[C@@H]2C(=O)N1CCN(c2ncccn2)CC1`, the composite z-score is 0.975 (inactive) in assay [1] and 0.278 with XIP peptide (Xip251-270). The z-score was -2.19 in assay [2], 2.06 (inactive) in assay [3], 0.313 (inactive) in assay [4] and 0.448 (inactive) in assay [5].

On to `CCOC(=O)C[C@H]1[C@H](OC(=O)c2ccccc2-c2ccccc2)[C@@H](NC(=O)c2ccc(-c3ccccc3)cc2)c2cc(OCCCO)ccc2N1C(=O)c1ccc2ccccc2n1`, for which the composite z-score in assay [1] is -0.07 (inactive); with XIP peptide (Xip251-270), 0.421. In addition, the z-score was -0.557 in assay [2], -1.48 (inactive) in assay [3], -0.145 (inactive) in assay [4] and -0.0265 (inactive) in assay [5].

As to `O=C1OCC=C[C@H]2OC34C=CCN(c5ccc(Cl)cc5)C(=O)[C@H]3N(CCO)C(=O)[C@@H]4[C@@H]12` (some centres not stated), the figures for the composite z-score (in assay [1]; with XIP peptide (Xip251-270)) were -0.0292 (inactive) and -0.457, respectively. The z-score was 1.05 in assay [2], -2.74 (inactive) in assay [3], -0.435 (inactive) in assay [4] and -0.457 (inactive) in assay [5].

`COCCCNC(=O)[C@@]1(Cc2ccccc2CN=[N+]=[N-])N=C(c2ccc(OCCCO)cc2)O[C@H]1c1ccccc1`: the composite z-score was 1.38 (inactive) in assay [1] and 0.789 in the assay with XIP peptide (Xip251-270). The z-score in assay [2] is -2.37; in assay [3], -6.47 (inactive); in assay [4], -0.371 (inactive); in assay [5], -0.349 (inactive).

For `COC(=O)C1=CC(CCCO)=CC(C2CC2)N(C)C=C1C(=O)OC` (configuration not stated), the composite z-score in assay [1] was 0.473 (inactive); in the assay on XIP peptide (Xip251-270), 0.16. Further, the z-score in assay [2] is 0.493; in assay [3], -6.16 (inactive); in assay [4], -0.68 (inactive); in assay [5] it was -1.04 (inactive).
